HP1b binding inh: blocks HP1-beta chromodomain binding to methylated histone tails | AlphaScreen HP1-beta / biotin-H3K9me3 peptide binding | Potency, µM (top dose mostly 114 µM), for inactives: top-dose activity change, negative = inhibition, actives largely listed as inhibitors | P83916 | actives 0.56% (n = 390,000); also: nearly all actives have a fitted effect of over 70% in size
Target sequence (P83916 whole entry, looked up): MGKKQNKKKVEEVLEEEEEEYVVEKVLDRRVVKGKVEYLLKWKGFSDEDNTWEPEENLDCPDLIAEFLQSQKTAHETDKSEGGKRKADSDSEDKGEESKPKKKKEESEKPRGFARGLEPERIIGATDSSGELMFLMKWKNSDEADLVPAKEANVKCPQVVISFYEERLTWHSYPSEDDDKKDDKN
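AlphaScreen: HP1-beta (50 nM) preformed 30 min with biotin-H3(1-18)K9me3 peptide (50 nM) in PBS pH 7.4, 0.01% Tween-20. Compound added for 30 min at RT, then streptavidin donor/nickel chelate acceptor beads (10 ug/mL) for 30 min.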
12-LOX inh: ALOX12 (human) lipoxygenase inhibition | actives 1.1% (n = 580,000) | Potency, µM (series often up to 108 µM), inactives show top-dose activity change, negative = inhibition, actives largely listed as inhibitors | purified 12hLO, xylenol orange hydroperoxide absorbance | AID 1671190 | P18054; also: % is scaled to controls: 0 for no effect and ±100 for the full control effect
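Hydroperoxide product was detected by ferrous iron/xylenol orange as the 573 to 405 nm absorbance ratio. Arachidonic acid at 40 uM (final) was turned over for 30 min at room temperature by 150 nM human 12hLO, pH 7.0 Hepes buffer, after 15 min compound preincubation.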
G9a inh: inhibitors of human histone lysine methyltransferase G9a. Q96KQ7. G9a H3K9 monomethylation, AlphaScreen, 2 h. Potency, µM (titrated, usually from 102 µM), for inactives: at the highest dose activity, negative = inhibition, hits mostly inhibitors. actives 8.8% (n = 350,000); also: % is scaled to controls: 0 for no effect and ±100 for the full control effect; nearly all actives have a fitted effect of over 75% in size
Target sequence (Q96KQ7 913-1193 limits assumed): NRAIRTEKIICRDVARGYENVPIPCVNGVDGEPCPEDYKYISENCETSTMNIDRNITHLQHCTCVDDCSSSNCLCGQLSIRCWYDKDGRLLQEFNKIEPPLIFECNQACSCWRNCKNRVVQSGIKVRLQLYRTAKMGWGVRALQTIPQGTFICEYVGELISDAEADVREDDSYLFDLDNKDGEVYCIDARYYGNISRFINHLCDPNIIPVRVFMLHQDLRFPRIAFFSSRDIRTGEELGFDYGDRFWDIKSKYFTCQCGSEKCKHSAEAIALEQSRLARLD
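Enzyme 20 nM + cpd, 15 min RT; add b-H3K9 pep 500 nM / SAM 20 uM; 2 h RT; anti-H3K9me1 Ab 0.5 ug/mL + SA donor / anti-rabbit acceptor beads 20 ug/mL each, 10 min; AlphaScreen read.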
BAZ2B block: blocks human BAZ2B. Q9UIF8. AlphaScreen BAZ2B-H3K14Ac peptide displacement. Potency, µM (highest dose often 114 µM), inactives show top-dose activity change, negative = inhibition, actives largely listed as inhibitors. actives 4.4% (n = 360,000). AID 504333; also: % is scaled to controls: 0 for no effect and ±100 for the full control effect; nearly all actives have a fitted effect of over 60% in size
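Protein-peptide AlphaScreen: BAZ2B 50 nM, b-H3K14Ac 50 nM, 1x PBS pH 7.4 + 0.01% Tween-20. Preincubation 30 min RT; cpd 30 min RT (top 110 uM); beads 20 min RT, light-protected.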
PLK1 PBD inh: PLK1 (human) polo-box domain binding inhibition. Plk1 PBD binding of FITC phosphopeptide, fluorescence polarization. Potency, µM, without a hit: max response, negative = inhibition, usual class: inhibitors. actives 2.8% (n = 360,000). AID 720504; also: series mostly up to about 57 µM; % is scaled to controls: 0 for no effect and ±100 for the full control effect; nearly all actives have a fitted effect of over 65% in size
JMJD2A Tudor inh: blocks the human JMJD2A Tudor domain | O75164 | AlphaScreen JMJD2A-Tudor / H3K4me3 peptide binding | Potency, µM (top dose mostly 114 µM), inactives show at the highest dose activity change, negative = inhibition, actives largely listed as inhibitors | actives 4.4% (n = 390,000); also: % is scaled to controls: 0 for no effect and ±100 for the full control effect; nearly all actives have a fitted effect of over 50% in size
* hit, by the source's call; i = inactive; u = inconclusive; x = not tested or not shown; [ ] = dose if it differs, or a comment. Rows were chosen to be rich in hits. Some 9% of all compounds tested hit in one or more screens of this group. Calls follow the shape of the dose curve; as a rule, active = well fitted curve in the direction sought with a large enough effect; inconclusive = small, poorly fitted or top-dose-only effect, or another doubt; inactive = no such curve, though single readings can be large; an effect the other way counts as inactive or inconclusive. Potency is read from the fitted curve at half-maximal effect.

SMILES | HP1b binding inh | 12-LOX inh | G9a inh | BAZ2B block | PLK1 PBD inh | JMJD2A Tudor inh
COc1cccc(NC(=O)CNC(=O)c2ccc([N+](=O)[O-])cc2)c1 | 32.4% | 4.1% | -1.7% | -9.2% | -2.9% | 1.4%
CC1=NNC(=O)C1CCC(=O)N/N=C/c1ccc(C)cc1 (centres undefined) | 28.5% | 12.5% | x | 11.4% | -8.9% | 6.9%
Fc1cc2[nH]c(=S)[nH]c2cc1Cl | 8.2% | 4.3% | 6.31µM* | -2.5% | 0.0% | -10.6%
CC(C)c1ccc(S(=O)(=O)Nc2ccc(O)c(Sc3ncn[nH]3)c2)cc1 | 32.5% | u | u | -23.4% | -8.4% | -6.9%
CCOC(=O)c1c(NC(=O)COc2ccccc2F)sc2c1CCCC2 | 25.1% | -20.9% | 8.8%[59 µM] | 6.2% | x | 9.0%
CCN1CCCc2cc(CN(CCN3CCOCC3)C(=S)Nc3cc(F)cc(F)c3)ccc21 | u | 14.0% | 15.8µM* | 10µM* | -9.2% | 35.5µM*
CCOC(=O)c1ccccc1N/C=C/C(=O)c1cccs1 | 85.3% | u | 31.6µM* | 18.4% | 2.7% | 16.4%
C=CCC(NC(C)c1ccccc1)c1ccco1 (centres undefined) | u | u | x | 50.1µM* | -11.7% | 2.51µM*
O=C(O)C(Cc1c[nH]c2ccccc12)NS(=O)(=O)c1cccc(Cl)c1Cl (centres undefined) | 16.0% | 0.0% | -17.6% | 89.1µM* | -14.0% | -11.0%
COc1cccc2sc(N(CCCN(C)C)C(=O)c3ccc(S(=O)(=O)N4CCCc5ccccc54)cc3)nc12 | -10.1% | u | x | 39.8µM* | -2.0% | u
COC1(NC(=O)c2ccccc2)C(C)=CC(=O)C=C1C | u | -15.0% | 44.7µM* | -1.0% | -27.0% | -17.7%
COc1ccc(OC)c(S(=O)(=O)N2CCCN(C(=O)c3cccnc3)CCC(=O)NCC2)c1 | x | 28.3% | x | x | x | x
COc1ccc(Cl)cc1Nc1nc(-c2sc(NC(=O)c3ccccc3)nc2C)cs1 | x | x | 35.5µM* | 56.2µM* | x | x
COc1ccc2[nH]cc(CCNc3ccnc(-c4ccc5c(c4)OCO5)n3)c2c1 | x | 44.7µM* | 4.2%[0.501 µM] | x | x | x
O=C(O)CN=C1NC2(CCCC2)Cc2ccccc21 | 16.3% | -4.8% | 24.8% | 8.1% | -0.1% | -5.4%
O=[N+]([O-])c1cccc(C([O-])=C(C(=S)Nc2cccc3ccccc23)[n+]2ccccc2)c1 | u | -36.8% | x | x | u | u
Cc1nn(C)c(C)c1CN(C)C(=O)CCCC(=O)O | 0.6% | 17.8µM* | 2.3%[59 µM] | 6.2% | -7.2% | 50.1µM*
O=C(NCc1ccccc1)c1ccc(Cl)nc1 | -7.7% | 1.9% | x | 4.0% | u | -18.9%
COc1cc(C(=O)NC2CCCc3c2[nH]c2ccccc32)cc(OC)c1OC (centres undefined) | x | 35.5µM* | x | x | x | x
COc1ccccc1OCC(O)CN1C(=O)NC(C)(C)C1=O (centres undefined) | 21.4% | -6.1% | 10.0% | -1.4% | 26.7µM* | u
CCOc1cc2c3c(c1)C1(Nc4ccccc4S1)C(=O)N3C(C)(C)CC2C (centres undefined) | u | u | u | 28.2µM* | -8.2% | 35.5µM*
O=C1C(C=NCc2ccccn2)=C(O)c2ccccc21 | 21.3% | 4.4%[57.4 µM] | 4.1% | 89.1µM* | -4.5% | -7.4%
Cc1ccc(N2C(=O)C(Cl)=C(N3CCOCC3)C2=O)cc1Cl | 57.4% | -4.0% | -22.4%[59 µM] | -2.5% | -29.7% | u
CCCn1c(SCC(=O)NNC(=O)c2ccccc2)nnc1-c1cccnc1 | 31.6% | -5.0% | 14.8%[59 µM] | 0.3% | -16.0% | 1.7%
COc1ccc(NC(=O)C2CC(c3ccc(Cl)cc3)=NO2)cc1OC (centres undefined) | 41.9% | -1.2% | 11.7%[59 µM] | -7.4% | 12.1% | 0.0%
SMILES | HP1b binding inh | 12-LOX inh | G9a inh | BAZ2B block | PLK1 PBD inh | JMJD2A Tudor inh
O=C(c1cc(COc2ccc(F)cc2Cl)on1)N1CCCCCC1 | 40.7% | 0.0% | 90.3% | 35.2% | 4.4% | 15.6%
CN(CC(=O)Nc1ccc(OC(F)(F)F)cc1)C1CCCCC1 | -3.5% | 41.4% | u | u | -23.9% | -8.1%[11.4 µM]
CCCCCCCC(=O)OC(CN1CCCCC1)CN1CCCC1=O (centres undefined) | 8.9% | -23.3% | 11.2µM* | -0.2% | -12.2% | -3.5%
CN(C)c1ccc(NC(=O)N2CCOCC2)cc1 | -11.9% | 0.0% | 3.98µM* | u | -6.2% | u
CC(=O)N1CCOc2ccc(S(=O)(=O)NCCc3ccc(S(N)(=O)=O)cc3)cc21 | 12.0% | 6.9% | x | -3.1% | 26.7µM* | u
CS/C(=C\[N+](=O)[O-])Nc1ccccc1 | 31.2% | 83.8% | -33.8%[59 µM] | -10.1% | -0.2% | 11.6%
COc1cccc(C2=N/C(=C\N(C)C)C(=O)O2)c1 | u | 12.6% | -5.8%[59 µM] | 1.8% | 16.8µM* | -31.5%[11.4 µM]
CC1(C)CC(=O)C(Sc2ccccc2)=C(O)C1 | 59.5% | 8.8% | 44.7µM* | -12.3% | 11.9µM* | 2.8%
C=CCNCc1cc(=O)n2c(-c3ccccc3)csc2n1 | u | -29.2% | u | 50.1µM* | -6.6% | 3.55µM*
O=c1cc(-c2ccc(O)c(O)c2)oc2c1ccc1ccccc12 | 25.2% | 0.355µM* | u | u | -7.1% | -33.2%
CC(=O)C1=C(O)C(=O)N(Cc2ccccc2)C1c1ccc(F)cc1 (centres undefined) | 33.7% | -18.3% | 13.2% | -4.2% | -1.8% | -16.1%
O=C(C=NNc1ccccc1)c1ccccc1 | -22.0% | u | x | x | 0.3% | u
O=c1cc(CSc2nnc(Nc3ccccc3F)s2)nc2sccn12 | 8.1% | -5.3% | u | -23.4% | -15.6% | -12.8%
O=C(NC(=S)Nc1cccnc1Cl)c1ccco1 | u | u | 56.2µM* | -22.2% | 26.7µM* | -21.1%
COc1ccc([C@H]2CN(c3ccc(OC)cc3)C(=O)[C@@H]2CC(=O)Nc2ccccc2)cc1 | x | u | x | x | 5.6% | x
CN(C)c1ccc(/C=N/Nc2ccc(-n3ccnc3)nn2)cc1 | -0.7% | 22.9% | u | 17.8µM* | -14.5% | u
C=CCCC1CN(Cc2ccc(OC)cc2)S(=O)(=O)c2c(Oc3ccc(OC)cc3)cccc2O1 (centres undefined) | x | 17.4% | x | x | x | x
Clc1ccc2c(c1)C(C1=NCCN1)c1ccccc1CS2 (centres undefined) | 31.7% | -10.3% | 5.6%[59 µM] | 3.3% | -2.0% | -7.5%
Cc1ccc(C(=O)N2CCC(c3nn(-c4ccc(Cl)cc4)c(=O)[nH]3)CC2)cc1 | x | 25.1µM* | x | x | x | x
COc1ccc(OC)c(CN2CCN(C(=O)c3cccc(S(=O)(=O)Nc4ccc(F)cc4)c3)CC2)c1 | 6.9% | u | x | x | -3.5% | -25.6%
Cc1cccc(NC(=O)CSc2nc(=O)n3ccccc3n2)c1C | 4.5% | 18.4% | 9.4% | 9.1% | -4.3% | -11.3%
O=S(=O)(Nc1cccc2cccnc12)c1cccc2ccccc12 | 34.0% | x | x | x | x | -15.8%

Screening data as filed in PubChem.
